Records with an inconclusive call do not appear. Where a call stands in place of a potency, no number is given. The source made the active and inactive calls. Calls follow the shape of the dose curve; as a rule, active = well fitted curve in the direction sought with a large enough effect; inconclusive = small, poorly fitted or top-dose-only effect, or another doubt; inactive = no such curve, though single readings can be large; an effect the other way counts as inactive or inconclusive. Where a SMILES comes first, the peptide text is derived from it. Bridges are numbered along the chain shown (N, C = ends). [ ]: non-standard residue; d: D form. The star is where a group is joined. X1 = CCC(C)C(N)C1=NC(C(=O)*)CS1; PhLac = O=C(O)[CH](O)Cc1ccccc1; NMeV = CN[CH](C(=O)O)C(C)C; dOrn = NCCC[C@@H](N)C(=O)O
Tested on: not listed separately
Experiment: Primary fluorescence-based thiol-reactive (MSTI) qHTS assay for identification of artifact compounds. (AID 1845221); also: nearly all actives have a fitted effect of over 65% in size; also: potency is read from the fitted curve at half-maximal effect
Conditions: MSTI thiol-reactivity probe, 1 h; series mostly up to 53.8 µM
In short: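 qHTS titration of compound; 4 uM MSTI, PBS pH 7.4, 2% DMSO; 1 h RT, dark; fluorescence 525/598 nm; normalized to Acetyl-MSTI and MSTI; 4-parameter Hill fit.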
With C=C(C(=O)O)[C@@H]1CC=C2CCC[C@H](C)[C@@]2(C)C1 the Potency was “inactive”.
In the case of Nc1ncnc2c1ncn2[C@H]1CCCO1, the Potency is reported as “inactive”.
For C/C=C/C=C/C(CC(=O)O)Nc1ccc(C=O)cc1 (centres undefined), the Potency was 4.74 µM (active).
With CC1(C)CCCC2(C)C(CO)C3CCC2C31 (centres undefined) the Potency was “inactive”.
In the case of COc1cc(/C=C/C(=O)OC(C)(C)C(OC2OC(CO)C(O)C(O)C2O)C(=O)OCc2ccc(OC3OC(CO)C(O)C(O)C3O)cc2)ccc1O (centres undefined), the Potency is reported as “inactive”.
With CCC(C)C(N)C1=NC(C(=O)N[C@@H](CC(C)C)C(=O)N[C@H](CCC(=O)O)C(=O)N[C@H](C(=O)N[C@H]2CCCCNC(=O)[C@H](CC(N)=O)NC(=O)[C@@H](CC(=O)O)NC(=O)[C@H](Cc3cnc[nH]3)NC(=O)[C@@H](Cc3ccccc3)NC(=O)[C@H]([C@@H](C)CC)NC(=O)[C@@H](CCCN)NC2=O)[C@@H](C)CC)CS1 (some centres undefined) (X1-L[dE]IK[dOrn]I[dF]H[dD]N; lactam 4-C) the Potency was “inactive”.
For CC(C)(O)C1=CCC23COC(C2)C(O)(C(=O)O)CCC13 (centres undefined), the Potency was “inactive”.

Tested on: Nanoluciferase (engineered Oplophorus gracilirostris luciferase)
Experiment: Primary Nanoluciferase (NLuc) qHTS assay for identification of artifact compounds. (AID 1845222)
Conditions: NLuc-conditioned medium, Nano-Glo luminescence, 5 min; series mostly up to 54.1 µM
In short: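 Diluted conditioned medium from NLuc-expressing S16 cells treated with compounds for 15 min at room temperature, then Nano-Glo substrate added; luminescence read after 5 min. Percent inhibition versus no-enzyme and DMSO controls fitted to 4-parameter Hill equation.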
With CC[C@H](/C=C/[C@@H](C)[C@H]1CC[C@H]2[C@@H]3CC=C4C[C@@H](O)CC[C@]4(C)[C@H]3CC[C@]12C)C(C)C the activity, negative = inhibition was 1.22% [at 6.45 µM] (inactive).
In the case of c1ccc(Cc2ncc3c(n2)CCNCC3)cc1, the Potency is reported as “inactive”.
With C[C@@H]1O[C@@H](O[C@H]2[C@H](O[C@H]3CO[C@@H](O[C@H]4CC[C@@]5(C)C(CC[C@]6(C)C5CC[C@]57OC[C@@]8(CC[C@](C)(CO)CC85)[C@H](O)C[C@]76C)C4(C)C)[C@H](O[C@@H]4O[C@H](CO)[C@@H](O)[C@H](O)[C@H]4O)[C@H]3O)O[C@H](CO)[C@@H](O)[C@@H]2O)[C@H](O)[C@H](O)[C@H]1O (some centres undefined) the activity, negative = inhibition was -0.449% [at 11.6 µM] (inactive).
With COC(=O)C1=CO[C@@H](O[C@@H]2O[C@H](CO[C@@H]3O[C@H](COC(=O)/C=C/c4ccc(O)cc4)[C@@H](O)[C@H](O)[C@H]3O)[C@@H](O)[C@H](O)[C@H]2O)[C@@H]2C(CO)=CC[C@H]12 the Potency was “inactive”.
With CC1(C)CC[C@]2(C(=O)O)CC[C@]3(C)C(=CCC4[C@@]5(C)C[C@H](O)[C@H](O[C@@H]6OC[C@H](O)[C@H](O)[C@H]6O)[C@@](C)(CO)C5CC[C@]43C)[C@@H]2C1 (some centres undefined) the Potency was “inactive”.
In the case of CC(C)C(C(=O)N1CCCC1C(=O)O)N(C)C(=O)C(O)Cc1ccccc1 (centres undefined) (H-[PhLac]-[NMeV]-Pro-OH; configuration not given here), the Potency is reported as “inactive”.
With C[C@@H]1CC[C@]2(C(=O)O[C@@H]3O[C@H](CO)[C@@H](O)[C@H](O)[C@H]3O)CC[C@]3(C)C(=CCC4[C@@]5(C)C[C@@H](O)[C@H](O)C(C)(C)C5CC[C@]43C)C2[C@]1(C)O (some centres undefined) the Potency was “inactive”.
For C=CC1(C)C=C2C(O)CC3C(C)(C(=O)O)CCCC3(C)C2CC1 (centres undefined), the Potency was “inactive”.
For CC(=O)[C@@H]1CC[C@]2(C(=O)O)CC[C@]3(C)C(CCC4[C@@]5(C)CC[C@H](O)C(C)(C)C5CC[C@]43C)C12 (some centres undefined), the Potency was “inactive”.
For CC1(C)CC(=O)N(CCCCN2CCN(c3ncccn3)CC2)C(=O)C1, the Potency was “inactive”.
In the case of O=C(CCO[C@@H]1O[C@H](CO)[C@@H](O)[C@H](O)[C@H]1O)c1ccc(O)cc1, the Potency is reported as “inactive”.
In the case of COC(=O)C1(Cc2ccc(O)cc2)OC(=O)C(OC)=C1c1ccc(O)cc1 (centres undefined), the Potency is reported as “inactive”.
For COc1cc([C@H]2OC[C@]3(OC(C)=O)[C@@H](c4ccc(O[C@@H]5O[C@H](CO)[C@@H](O)[C@H](O)[C@H]5O)c(OC)c4)OC[C@H]23)ccc1O, the Potency was “inactive”.
For CC(=O)O[C@@H]1[C@@H](OC(=O)/C=C/c2ccccc2)[C@H](C)O[C@@H](O[C@H]2[C@@H]3C=CO[C@@H](O[C@@H]4O[C@H](CO)[C@@H](O)[C@H](O)[C@H]4O)[C@@H]3[C@@]3(CO)O[C@@H]23)[C@@H]1OC(C)=O, the Potency was “inactive”.
In the case of CC1CCC2(C(=O)OC3OC(CO)C(O)C(O)C3O)CCC3(C(=O)O)C(=CCC4C5(C)CCC(OC6OC(C)C(O)C(O)C6O)C(C)(C)C5CCC43C)C2C1C (centres undefined), the Potency is reported as “inactive”.
With O=C1N(CC2CCCCN2)CCN1c1ccccc1 (centres undefined) the Potency was “inactive”.
With Cc1coc2c1CC1OC1(C)CCC1OC1(C)C2 (centres undefined) the Potency was “inactive”.
In the case of CC(CO[C@@H]1O[C@H](COC(=O)/C=C/c2ccc(O)c(O)c2)[C@@H](O)[C@H](O)[C@H]1O)C1(O)COC(=O)C1 (some centres undefined), the Potency is reported as “inactive”.
With OCC1OC(Oc2cc(O)c3c(c2)OC(c2ccc(O)cc2)C(O)C3)C(O)C1O (centres undefined) the Potency was “inactive”.
In the case of CCNC(=O)[C@H]1O[C@H](n2cnc3c(NCC(c4ccccc4)c4ccccc4)nc(C(=O)NCCNC(=O)NC4CCN(c5ccccn5)CC4)nc32)[C@H](O)[C@@H]1O, the Potency is reported as “inactive”.
For CC1CCCC2OC2C(=O)c2c(O)cc(O)cc2CC(=O)O1 (centres undefined), the Potency was “inactive”.
For CN1C(=O)N[C@@H](Cc2c[nH]c3c(Cl)cccc23)C1=O, the Potency was “inactive”.
With CCC(=O)O[C@]1(C(=O)CCl)[C@@H](C)C[C@H]2[C@@H]3C[C@H](F)C4=CC(=O)C=C[C@]4(C)[C@@]3(F)[C@@H](O)C[C@@]21C the Potency was “inactive”.
For C[C@@H]1O[C@@H](O[C@H]2[C@H](OC(=O)[C@]34CCC(C)(C)C[C@H]3C3=CCC5[C@@]6(C)CC[C@H](O[C@@H]7O[C@H](CO[C@@H]8OC[C@H](O)[C@H](O)[C@H]8O)[C@@H](O)[C@H](O)[C@H]7O)C(C)(C)C6CC[C@@]5(C)[C@]3(C)C[C@H]4O)OC[C@@H](O)[C@@H]2O)[C@H](O)[C@H](O)[C@H]1O[C@@H]1OC[C@H](O)[C@H](O[C@@H]2OC[C@@H](O)[C@H](O)[C@H]2O)[C@H]1O (some centres undefined), the activity, negative = inhibition was -4.62% [at 11.6 µM] (inactive).
In the case of CC[C@H](C)/C=C(C)/C=C/C(=O)Cc1cc(O)c(C)c(O)c1C=O, the Potency is reported as “inactive”.
For CC(=O)N[C@H]1[C@H](O[C@H]2CC[C@@]3(C)C(CC[C@]4(C)C3CC=C3C5CC(C)(C)CC[C@]5(C(=O)O)[C@H](O[C@@H]5O[C@H](CO)[C@@H](O)[C@H](O)[C@H]5O)C[C@]34C)C2(C)C)O[C@H](CO[C@@H]2OC[C@H](O)[C@H](O)[C@H]2O[C@@H]2OC[C@@H](O)[C@H](O)[C@H]2O)[C@@H](O)[C@@H]1O (some centres undefined), the activity, negative = inhibition was -3.44% [at 11.6 µM] (inactive).
In the case of C/C1=C\C[C@H](O[C@@H]2O[C@H](CO)[C@@H](O)[C@H](O)[C@H]2O)/C(C)=C/[C@H]2OC(=O)[C@H](C)[C@@H]2CC1, the Potency is reported as “inactive”.
For C=C1CCC2C(C)(COC3OC(COC(=O)CC(=O)O)C(O)C(O)C3O)CCCC2(C)C1CCC1=CCOC1=O (centres undefined), the Potency was “inactive”.
For CC(C)C(=O)O[C@@H]1[C@@H](O)[C@@H](O[C@H]2O[C@H](CO)[C@@H](O)[C@H](O)[C@H]2O)O[C@H](CO)[C@H]1O, the Potency was “inactive”.
For COC1CC(=O)C23C(=O)NC(CC(C)C)C2C(C)C(C)=CC3/C=C(\C)CCC1O (centres undefined), the Potency was “inactive”.
In the case of COc1cc(O[C@@H]2O[C@H](CO)[C@@H](O)[C@H](O)[C@H]2O)c(CCC(=O)OC[C@H]2O[C@@H](Oc3cc(OC)c(C4OC(=O)C(C)(O)C4O)cc3CCC(=O)O)[C@H](O)[C@@H](O)[C@@H]2O)cc1C1OC(=O)C(C)(O)C1O (some centres undefined), the activity, negative = inhibition is reported as 0.289% [at 11.6 µM] (inactive).
With C=C(C(=O)O)[C@@H]1CC=C2CCC[C@H](C)[C@@]2(C)C1 the Potency was “inactive”.
For Nc1ncnc2c1ncn2[C@H]1CCCO1, the Potency was “inactive”.
For CC1(C)CCCC2(C)C(CO)C3CCC2C31 (centres undefined), the Potency was “inactive”.
For COc1cc(/C=C/C(=O)OC(C)(C)C(OC2OC(CO)C(O)C(O)C2O)C(=O)OCc2ccc(OC3OC(CO)C(O)C(O)C3O)cc2)ccc1O (centres undefined), the Potency was “inactive”.
With CCC(C)C(N)C1=NC(C(=O)N[C@@H](CC(C)C)C(=O)N[C@H](CCC(=O)O)C(=O)N[C@H](C(=O)N[C@H]2CCCCNC(=O)[C@H](CC(N)=O)NC(=O)[C@@H](CC(=O)O)NC(=O)[C@H](Cc3cnc[nH]3)NC(=O)[C@@H](Cc3ccccc3)NC(=O)[C@H]([C@@H](C)CC)NC(=O)[C@@H](CCCN)NC2=O)[C@@H](C)CC)CS1 (some centres undefined) (X1-L[dE]IK[dOrn]I[dF]H[dD]N; lactam 4-C) the Potency was “inactive”.
With CC(C)(O)C1=CCC23COC(C2)C(O)(C(=O)O)CCC13 (centres undefined) the Potency was “inactive”.
